Screens as filed in PubChem.
The sample as a whole holds a higher share of hits than the screen did.
Pf Dd2 growth – blocks in vitro growth of P. falciparum Dd2 | Potency, µM (series often up to 28.9 µM), without a hit: at the top dose activity, negative = inhibition, hits mostly inhibitors | P. falciparum Dd2 growth, SYBR Green, 72 h | 120,000 tested, 4.3% active; active = well fitted inhibition curve with a large enough effect;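 note: plate controls were DMSO vehicle for no effect and reference drug for full effect; nearly all actives have a fitted effect of over 65% in size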
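Infected erythrocytes (Dd2, 0.3% parasitemia, 2.5% hematocrit final) are added to compound in RPMI-1640/Albumax II medium, grown 72 h at 37C in low oxygen, then lysed with saponin/Triton-X containing SYBR Green and read by fluorescence.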
* hit, by the source's call; i = inactive; [ ] = another dose, or the depositor's remark. Potency is the fitted concentration of half-maximal effect.

SMILES	Pf Dd2 growth
COc1ccc(-c2noc([C@@H]3CCCN3C(=O)c3ccc(C)c(C)c3)n2)cc1OC	i
CCCN1C(=O)CC[C@H]2CN(C(=O)c3ccc(F)c(OC)c3)CC[C@H]21	5.2%
Cc1ccc(C(=O)N2CCC(Cc3nc(-c4ccccc4)no3)CC2)s1	i
CCNC(=O)N1CCOc2ccc(CCC(=O)NCCOc3ccccc3OC)cc2C1	-25.7%
COc1ccc(CC(=O)N2CC(c3nnc(C(C)C)o3)C3(CCOCC3)C2)cc1Cl (stereo unspecified)	-11.6%
Cc1cccc(OCC2(CNCc3nccs3)C[C@@H](O)[C@@H](O)C2)n1 (stereo partly specified)	-12.1%
Cc1noc(C)c1S(=O)(=O)NC1CCN(C(=O)N2CC3CC(C2)[C@H]2CCCC(=O)N2C3)CC1 (stereo partly specified)	-14.0%
COc1ccc(CC(=O)N2CC[C@H]3CC(=O)N(Cc4ccccc4)CC[C@H]3C2)cc1	i
COc1cccc(N2CCN(C(=O)c3nn(C)c4c3CSc3ccc(C)cc3-4)CC2)c1	19.9%
CN(CC1CCOC1)C(=O)Nc1c(F)cccc1F (stereo unspecified)	9.6%[5.79 µM]
CN(C)CC(O)COc1ccc(CN2CCN(c3ncc[nH]c3=O)CC2)cc1 (stereo unspecified)	-14.3%
Cc1ccccc1-c1onc(C)c1C(=O)NCCc1ccc(F)cc1	i
O=C(NCCN1CCOCC1)C1CCCN(C2CCN(Cc3ccncc3)CC2)C1 (stereo unspecified)	-15.2%
O=C(NCC(F)(F)F)c1cc(Br)cn2ccnc12	22.9%[44.1 µM]
CCOc1ccc(C(=O)NC2CCN(c3cc(-c4ccccc4)[nH]n3)CC2)cc1	-4.9%
O=C(c1ccsc1)N1CCC2(CC1)CC(N(C(=O)c1ccccc1)C1CC1)CCO2 (stereo unspecified)	-9.8%
O=C(Nc1ccc(-c2nnc3n2CCCC3)cc1)Nc1ccccc1F	-17.1%
O=C(NC1CCCN(c2nc3ncccc3o2)C1)c1ccccc1Cl (stereo unspecified)	i
O=C(c1n[nH]c2c1CCCCCC2)N1CCC(c2nc(C3CCOCC3)no2)C1 (stereo unspecified)	i
c1c(CN2CCCN(CCCN3CCCC3)CC2)nn2c1CNCC2	-5.0%
Cc1ccc(CNC(=O)Cn2ccn3nc4c(c3c2=O)CCCC4)cc1	6.0%
Cc1ccccc1NS(=O)(=O)c1ccc2c(c1)NC(=O)CCS2	-7.9%
CCOC(=O)c1cnc2c(ccc3ccccc32)c1Nc1ccccc1O	11.2µM*
CN1CCN(c2nc3c(c(=O)[nH]2)CCN(Cc2ccc(F)cc2Cl)CC3)CC1	7.8%[5.79 µM]
Cc1cn2nc(C(=O)N3CCCC3)cc2c(N(C)Cc2ccccc2)n1	-4.3%
SMILES	Pf Dd2 growth
O=C(NC1CCCC1)c1ccc2c(c1)N(Cc1ccc(C(F)(F)F)cc1)C(=O)c1ccccc1S2	12.6µM*
Cn1cnc(S(=O)(=O)N2CCC(Cc3nncn3-c3ccccc3)CC2)c1	-2.3%
COc1ccc(C(=O)NCC(c2ccc3c(c2)OCO3)N2CCOCC2)cc1 (stereo unspecified)	48.5%
CCOC(=O)c1c(C)sc(-c2c(-c3cccc(Cl)c3)[nH]c3c2c(=O)n(C)c(=O)n3C)c1O	146.3%
Cc1cccc(CNC(=O)C2CC(c3ccc(F)c(C)c3)CN(C(=O)c3ccccc3)C2)c1 (stereo unspecified)	-0.5%
Cc1noc(C)c1-c1cnc2[nH]cc(CC(=O)N3CCN(C)CC3)c2c1	32.4%[44.1 µM]
O=C(c1ccc2cc[nH]c2c1)N1C[C@@H](CO)[C@H](c2nc(C3CC3)no2)C1	-11.5%
O=C(NCc1ccccc1)c1ccc(-c2cccc3c2CCNC3)o1	11.2µM*
CC(C)N[C@H]1C[C@@H](Cc2cc(CO)on2)C1(C)C	-15.6%[44.1 µM]
Cc1nc(C(=O)N2CCC(Cc3nncn3-c3ccccc3)CC2)cs1	-5.6%
O=C(CSc1nc2c([nH]c3ccccc32)c(=O)n1-c1ccc(F)cc1)Nc1ccc2c(c1)OCO2	11.2µM*
COc1ccc(OC2CN(Cc3ccc(C#N)cc3)C2)cc1	10.1%
C[C@]1(O)CCN(C(=O)Cc2ccc3c(c2)OCO3)C[C@@H]1O	-7.5%
CCCn1c2ccc(F)cc2c2nnc(SCCN3CCCCC3)nc21	7.94µM*
CCOc1ccc(-c2n[nH]c3c2C(c2cccs2)N(c2ccc(Br)cc2)C3=O)cc1 (stereo unspecified)	3.55µM*
Cc1ccc(CNC(=O)c2ccc(Nc3nc4ccccc4n4nnnc34)cc2)cc1	-2.9%
O=C(Nc1cccnc1)[C@@H]1C[C@@H](c2ccc(F)cc2)N(Cc2ccccc2)C1	7.08µM*
COCCOCC1(CNC(=O)c2cc(C)nn2C)C[C@@H](O)[C@@H](O)C1 (stereo partly specified)	-22.5%[44.1 µM]
